Data as given in PubChem BioAssay (NCI).
This is part of a sample that, as a whole, favours compounds with a hit. Of some 83,000 tested, about 20% had one in any assay.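 Method: cells in 96-well plates; compound added at one concentration; 48 h incubation; percent growth measured; values under 10 scored active.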 Activity calls are given as the source filed them.

Assays:
Assay in all cases: NCI-60 one-dose screen, 48 h (100 = growth as untreated, 0 = no growth, -100 = all killed)
Conditions in all cases: 10 µM unless noted
HCT-15 colon = system: HCT-15 colon
HT29 colon = system: HT29 colon
SNB-75 CNS = system: SNB-75 CNS
SNB-19 CNS = system: SNB-19 CNS
U251 CNS = system: U251 CNS
PC-3 prostate = system: PC-3 prostate
UACC-62 melanoma = system: UACC-62 melanoma
LOX IMVI melanoma = system: LOX IMVI melanoma
SK-MEL-28 melanoma = system: SK-MEL-28 melanoma
SN12C renal = system: SN12C renal
UO-31 renal = system: UO-31 renal
TK-10 renal = system: TK-10 renal
ACHN renal = system: ACHN renal
CAKI-1 renal = system: CAKI-1 renal
A498 renal = system: A498 renal
CCRF-CEM leukemia = system: CCRF-CEM leukemia
MOLT-4 leukemia = system: MOLT-4 leukemia
SK-MEL-2 melanoma = system: SK-MEL-2 melanoma
EKVX NSCLC = system: EKVX NSCLC
SK-MEL-5 melanoma = system: SK-MEL-5 melanoma

Measured: growth

O=C(NC(Cc1cn(Cc2ccccc2)cn1)C(=O)O)OCC1c2ccccc2-c2ccccc21 (stereo not drawn)
inactive: HCT-15 colon 104% | HT29 colon 98.1% | SNB-75 CNS 92.3% | SNB-19 CNS 109% | U251 CNS 101% | PC-3 prostate 100% | UACC-62 melanoma 112% | LOX IMVI melanoma 97.8% | SK-MEL-28 melanoma 104% | SN12C renal 108% | UO-31 renal 85.1% | TK-10 renal 105% | ACHN renal 104% | CAKI-1 renal 103% | A498 renal 102% | CCRF-CEM leukemia 111% | MOLT-4 leukemia 83.6%

Brc1ccc2[nH]cc(-c3nc(-c4c[nH]c5ncccc45)cs3)c2c1
inactive: SNB-75 CNS 37.3% | SNB-19 CNS 68.8% | U251 CNS 27.7% | PC-3 prostate 38.1% | UACC-62 melanoma 41.9% | SK-MEL-28 melanoma 71.6% | SK-MEL-2 melanoma 36.3% | EKVX NSCLC 43.9% | SN12C renal 49.8% | UO-31 renal 19.2% | TK-10 renal 30.1% | ACHN renal 15.9% | A498 renal 43.6% | CCRF-CEM leukemia 29.7% | MOLT-4 leukemia 18.4%
active: HCT-15 colon -32.3% | HT29 colon 9.69% | CAKI-1 renal 7.49%

CCN(CC)c1ccc(/C=C/c2cc(C)c3ccccc3n2)cc1
inactive: HCT-15 colon 29.8% | SNB-75 CNS 42.7% | SNB-19 CNS 59.7% | U251 CNS 43% | PC-3 prostate 65% | UACC-62 melanoma 38.4% | LOX IMVI melanoma 52.2% | SK-MEL-28 melanoma 55.1% | SK-MEL-2 melanoma 72.9% | EKVX NSCLC 92.8% | SN12C renal 60% | UO-31 renal 66.6% | TK-10 renal 70.3% | ACHN renal 60.8% | CAKI-1 renal 51.9% | A498 renal 51.7% | CCRF-CEM leukemia 53.4% | MOLT-4 leukemia 23.5%
active: HT29 colon 8.05%

O=c1c(CNc2ccc(S(=O)(=O)Nc3ncccn3)cc2)coc2ccccc12
inactive: HCT-15 colon 84.5% | HT29 colon 110% | SNB-75 CNS 79.4% | SNB-19 CNS 94.2% | U251 CNS 93.3% | PC-3 prostate 92.2% | UACC-62 melanoma 89.8% | SK-MEL-28 melanoma 119% | SK-MEL-2 melanoma 95.9% | UO-31 renal 74.9% | TK-10 renal 106% | ACHN renal 89.9% | CAKI-1 renal 130% | A498 renal 102%

COc1ccc(-c2n[nH]nc2-c2cc3ccccc3s2)cc1O
inactive: HCT-15 colon 20% | HT29 colon 29.9% | SNB-75 CNS 35.5% | SNB-19 CNS 27.6% | U251 CNS 15.8% | PC-3 prostate 16% | UACC-62 melanoma 33.7% | LOX IMVI melanoma 20.6% | SK-MEL-28 melanoma 38.4% | SK-MEL-2 melanoma 32.3% | EKVX NSCLC 41.9% | SN12C renal 32.4% | UO-31 renal 40.5% | TK-10 renal 57% | ACHN renal 44.4% | CAKI-1 renal 38.9% | CCRF-CEM leukemia 16% | MOLT-4 leukemia 15.1%
active: A498 renal 1.86%

Cc1ccnc2c(OCc3ccccc3)cccc12
inactive: HCT-15 colon 90.3% | HT29 colon 99.4% | SNB-75 CNS 95.4% | SNB-19 CNS 100% | U251 CNS 92.7% | PC-3 prostate 96.8% | UACC-62 melanoma 85.8% | LOX IMVI melanoma 87.4% | SK-MEL-28 melanoma 95.6% | SK-MEL-2 melanoma 105% | EKVX NSCLC 78.6% | SN12C renal 88.8% | UO-31 renal 64.3% | TK-10 renal 102% | ACHN renal 89.3% | CAKI-1 renal 86.1% | A498 renal 90.3% | CCRF-CEM leukemia 108% | MOLT-4 leukemia 98%

COc1cc2[nH]c(C(=O)c3cc(OC)c(OC)c(OC)c3)c(N)c2cc1C#CCO
active: HT29 colon 1.02% | SNB-75 CNS 8.88% | A498 renal -16.8%
inactive: HCT-15 colon 19.6% | SNB-19 CNS 26.3% | U251 CNS 22.8% | PC-3 prostate 10.6% | UACC-62 melanoma 31.2% | LOX IMVI melanoma 39.4% | SK-MEL-28 melanoma 14.3% | SK-MEL-2 melanoma 29.6% | SN12C renal 45.1% | UO-31 renal 31.5% | TK-10 renal 66.2% | ACHN renal 23% | CCRF-CEM leukemia 11.5% | MOLT-4 leukemia 29.6%

Cn1nc(-c2ccccc2)c2c(-c3ccccc3)onc2c1=O
inactive: HCT-15 colon 38.3% | SNB-75 CNS 20.9% | SNB-19 CNS 34.3% | U251 CNS 25.2% | PC-3 prostate 32.4% | UACC-62 melanoma 38.1% | LOX IMVI melanoma 53.4% | SK-MEL-28 melanoma 74.5% | SK-MEL-2 melanoma 40.1% | EKVX NSCLC 54.2% | SN12C renal 45.4% | TK-10 renal 53% | ACHN renal 58.4% | CAKI-1 renal 36.5% | A498 renal 24.6% | CCRF-CEM leukemia 20.9% | MOLT-4 leukemia 42.8%
active: HT29 colon 1.6%

N#CC1c2ccccc2-c2ccccc2N1C(=O)c1ccccc1 (stereo not drawn)
inactive: HCT-15 colon 12.4% | HT29 colon 12.3% | SNB-75 CNS 39.8% | SNB-19 CNS 53.6% | U251 CNS 18.4% | PC-3 prostate 26.6% | UACC-62 melanoma 22.3% | LOX IMVI melanoma 29.9% | SK-MEL-28 melanoma 58.3% | SK-MEL-2 melanoma 72.7% | EKVX NSCLC 29.5% | SN12C renal 33.3% | UO-31 renal 42.5% | TK-10 renal 63.9% | ACHN renal 30.1% | CAKI-1 renal 37.4% | CCRF-CEM leukemia 41.7% | MOLT-4 leukemia 35.8%

CC(C)(C)c1[nH]nc2c1C(c1cc3ccccc3[nH]c1=O)Nc1cc(C(=O)OCc3ccccc3)ccc1N2 (stereo not drawn)
inactive: HCT-15 colon 55.3% | HT29 colon 62.1% | SNB-75 CNS 71.7% | SNB-19 CNS 61.7% | U251 CNS 51.6% | PC-3 prostate 41.4% | UACC-62 melanoma 49.1% | SK-MEL-28 melanoma 77.2% | SK-MEL-2 melanoma 67% | SN12C renal 61.2% | UO-31 renal 47.2% | TK-10 renal 47.6% | ACHN renal 28.6% | CAKI-1 renal 54.6% | CCRF-CEM leukemia 37.9% | MOLT-4 leukemia 18%

COc1ccc(-c2cc(-c3cccs3)n(N=O)c(=O)c2C#N)cc1
inactive: HCT-15 colon 129% | HT29 colon 107% | SNB-75 CNS 88.9% | SNB-19 CNS 99.1% | U251 CNS 112% | PC-3 prostate 104% | UACC-62 melanoma 95.4% | LOX IMVI melanoma 96.3% | SK-MEL-28 melanoma 124% | SK-MEL-2 melanoma 105% | EKVX NSCLC 115% | SN12C renal 95.8% | UO-31 renal 89.4% | TK-10 renal 114% | ACHN renal 109% | CAKI-1 renal 102% | A498 renal 87.7% | CCRF-CEM leukemia 58.1% | MOLT-4 leukemia 107%

CC1(C)CC[C@]2(C(=O)Nc3ccccn3)CC[C@]3(C)C(=CC[C@@H]4[C@@]5(C)C/C(=C/c6ccncc6)C(=O)C(C)(C)[C@@H]5CC[C@]43C)[C@@H]2C1
inactive: HCT-15 colon 15.3% | SNB-75 CNS 91.6% | SNB-19 CNS 58.4% | U251 CNS 10.3% | PC-3 prostate 28% | UACC-62 melanoma 23.9% | SK-MEL-28 melanoma 37.5% | SK-MEL-2 melanoma 63.3% | EKVX NSCLC 39.3% | SN12C renal 34.4% | UO-31 renal 36.9% | TK-10 renal 77.4% | CAKI-1 renal 40.4% | CCRF-CEM leukemia 25.4% | MOLT-4 leukemia 11.6%
active: HT29 colon 9.45% | ACHN renal -11.9% | A498 renal -17.2%

COc1cc2c(cc1-c1c(C)noc1C)ncc1nc(C3CC3)n([C@H](C)COC(F)F)c12
active: A498 renal 0.499%
inactive: HCT-15 colon 23.9% | HT29 colon 17.3% | SNB-75 CNS 34.3% | SNB-19 CNS 60.1% | PC-3 prostate 39.1% | UACC-62 melanoma 25.5% | LOX IMVI melanoma 15.5% | SK-MEL-28 melanoma 63.5% | SK-MEL-2 melanoma 74.1% | EKVX NSCLC 56.9% | SN12C renal 71.4% | UO-31 renal 21.6% | TK-10 renal 26.5% | ACHN renal 40.6% | CAKI-1 renal 34.1% | CCRF-CEM leukemia 52% | MOLT-4 leukemia 42.2%

COC1=C(Br)C(=O)C(OC)=C(Br)C1=O
active: CCRF-CEM leukemia -12.3%
inactive: HCT-15 colon 96.1% | HT29 colon 106% | SNB-75 CNS 103% | SNB-19 CNS 95.8% | PC-3 prostate 107% | SK-MEL-5 melanoma 99.4% | UACC-62 melanoma 91.2% | SK-MEL-28 melanoma 117% | SK-MEL-2 melanoma 119% | EKVX NSCLC 105% | SN12C renal 95.2% | UO-31 renal 93.3% | TK-10 renal 95.7% | ACHN renal 104% | CAKI-1 renal 98.9% | A498 renal 128% | MOLT-4 leukemia 26.4%

C[C@@H](Oc1ccc(C(=O)NS(=O)(=O)C(C)(C)C)cc1C(F)(F)F)c1ccc(Oc2ccccc2)cn1
inactive: HCT-15 colon 23.8% | HT29 colon 34.6% | SNB-19 CNS 20% | PC-3 prostate 47.5% | SK-MEL-5 melanoma 23.2% | UACC-62 melanoma 18% | SK-MEL-28 melanoma 47.1% | SK-MEL-2 melanoma 38.2% | EKVX NSCLC 65% | UO-31 renal 58.8% | TK-10 renal 79.1% | ACHN renal 61.8% | CAKI-1 renal 38.8% | CCRF-CEM leukemia 25.9% | MOLT-4 leukemia 57.3%
active: SNB-75 CNS -9.43% | A498 renal -0.737%

COC(=O)[C@]12CC[C@@H](C)[C@H](C)[C@@H]1C1=CC[C@@H]3[C@@]4(C)C[C@@H](OC(C)=O)[C@H](O)[C@@](C)(CO)[C@@H]4[C@H](O)C[C@@]3(C)[C@]1(C)CC2
active: HCT-15 colon -94.5% | HT29 colon -95.4% | SNB-75 CNS -83.1% | SNB-19 CNS -71.7% | PC-3 prostate -100% | SK-MEL-5 melanoma -98.5% | LOX IMVI melanoma -100% | SK-MEL-28 melanoma -86% | SK-MEL-2 melanoma -84.2% | EKVX NSCLC -91.8% | SN12C renal -78.3% | UO-31 renal -74.1% | TK-10 renal -96.9% | ACHN renal -88.3% | CAKI-1 renal -85.6% | A498 renal -95.9% | CCRF-CEM leukemia -68% | MOLT-4 leukemia -55.9%
